Screening data (PubChem)
Vc quorum ag – induces V. cholerae light production without autoinducers; V. cholerae BH1578 lux reporter, luminescence, 6 h; 350,000 compounds, 0.16% hits; activation, % at 18.7 µM; in the data active = activation mostly above about 9.7%, no sharp cut-off
3CLpro inhibitor – SARS-CoV 3CLpro protease inhibition. P0C6X7. recombinant SARS-CoV 3CLpro, quenched FRET peptide cleavage. AID 1706. 290,000 compounds, 0.14% hits. inhibition, % at 6 µM; in the data active = inhibition above about 12%
PrPC surface inh – inhibitors of human cell surface prion protein PrPC; P04156; TR-FRET read-out; inhibition, % at 13.8 µM; 370,000 compounds, 0.43% hits; AID 720596; in the data active = inhibition above about 24%; note: 0% = median of the test wells and 100% = reference compound wells
Mtb FBA inh – inhibitors of M. tuberculosis fructose-bisphosphate aldolase; purified M. tuberculosis FBA, fluorescence read-out; P9WQA3; inhibition, % at 1 µM; 360,000 compounds, 2.3% hits; AID 588726; in the data active = inhibition above about 27%;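 note: 0% = vehicle and 100% = reference inhibitor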
Target sequence (P9WQA3 whole entry, looked up): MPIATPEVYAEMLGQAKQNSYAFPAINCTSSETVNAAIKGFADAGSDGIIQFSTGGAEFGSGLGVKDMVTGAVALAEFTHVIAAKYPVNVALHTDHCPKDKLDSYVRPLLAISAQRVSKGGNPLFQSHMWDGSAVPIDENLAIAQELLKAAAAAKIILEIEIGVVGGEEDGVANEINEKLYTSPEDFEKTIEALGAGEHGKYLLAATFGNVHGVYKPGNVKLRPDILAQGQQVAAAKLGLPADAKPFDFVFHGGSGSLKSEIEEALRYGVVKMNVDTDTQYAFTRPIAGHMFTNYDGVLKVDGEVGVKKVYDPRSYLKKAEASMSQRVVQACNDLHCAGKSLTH
GDH-TPI inh – counter-screen for M. tuberculosis FBA inhibitors: GDH-TPI coupled enzymes; GDH-TPI coupled enzyme counterscreen, NADH absorbance; inhibition, % at 4.8 µM; 360,000 compounds, 1.2% hits; in the data active = inhibition above about 30%;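 note: 0% = DMSO wells and 100% = wells lacking the enzyme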
* marks the source's active call; other numbers are inactive results; i = inactive; x = no result shown; + = active, no number. Compounds with a hit are over-represented: about 3.9% of the library has one in this group of screens.

SMILES | Vc quorum ag | 3CLpro inhibitor | PrPC surface inh | Mtb FBA inh | GDH-TPI inh
Cc1cc(=O)oc2cc(NC(=O)c3cccc(F)c3)ccc12 | i | -2 | -1 | 1 | 2
CCc1cc(=S)n2c([nH]c3ccccc32)c1C#N | 0 | 1 | x | 9 | -1
COc1ccc(NC(=O)c2sc3nc(-c4cccnc4)ccc3c2N)cc1 | -1 | 1 | -1 | -1 | 39*
Cc1c[n+]([O-])cc(C)c1[N+](=O)[O-] | 3 | x | 0 | -2 | 2
Cc1cc(-c2ccco2)c(C#N)c2nc3ccccc3n12 | i | -3 | -8 | 2 | 31*
Oc1ccc2c(c1)oc1cc(O)ccc12 | i | 3 | -6 | 14 | -5
CCc1ccc(/C=C2\CN(CC)Cc3c2nc2ccccc2c3C(=O)O)cc1 | i | -2 | -1 | 2 | 44*
COc1ccc(-c2cn3cccnc3n2)cc1Br | 0 | 0 | -17 | + | 13
O=C(/C=C/c1ccc([N+](=O)[O-])cc1)Nc1cccc(S(=O)(=O)NC2=NCCCCC2)c1 | x | x | -35 | 3 | 41*
COc1ccc(/C(O)=C2/C(=O)C(=O)N(CCN3CCOCC3)C2c2cccnc2)cc1OC (stereo not drawn) | -1 | 1 | -3 | -2 | 10
Cc1ccc2cc(/C=N/NC(=O)CN3CCCCC3)c(Cl)nc2c1 | 0 | 5 | -8 | 1 | 4
CCCc1c(C(=O)N/N=C/c2cccc3ccccc23)nnn1-c1nonc1N | i | -3 | -4 | 2 | 32*
CCCCNC(=O)c1cn(C)c2ccc(S(=O)(=O)N3CC(C)CC(C)C3)cc2c1=O (stereo not drawn) | -3 | 0 | x | 4 | 7
COc1ccccc1C(=O)N/C(=C\c1cn(C)c2ccccc12)C(=O)NCCCN1CCOCC1 | i | -2 | -8 | -2 | 36*
CCCCc1ccc2nc(NC(=O)c3cccs3)sc2c1 | x | x | 11 | x | x
CC(=C1N=C(c2ccccc2)OC1=O)c1cccs1 | x | x | 5 | x | x
Nc1cccc(C#Cc2ccc3c(=O)c4ccccc4oc3c2)c1 | 1 | x | 10 | 5 | 11
O=C(NC1CCCC1)c1cc2c(=O)n3ccccc3nc2s1 | 0 | x | -16 | 178* | 19
Cc1c2c(n3c(nc4ccccc43)c1C#N)N(CCN(C)C)CC2 | -2 | -3 | -2 | + | -2
Cc1c(-c2ccccc2)c(=O)oc2cc(O)ccc12 | -4 | 0 | 2 | + | 11
Cc1c2c(n3c(nc4ccccc43)c1C#N)N(CCCN(C)C)CC2 | i | -1 | -6 | 141* | 7
NC1CCN(c2c(F)cc3c(=O)c(C(=O)O)cn(C4CC4)c3c2Cl)C1 (stereo not drawn) | -8 | -4 | -6 | 3 | 34*
Cc1nc2ccc(NC(=O)CCC3CCCC3)cc2s1 | 0 | 1 | -2 | -1 | 4
O=C(Cc1ccc2cccnc2c1)c1ccc(O)cc1O | -2 | 2 | 0 | -3 | 52*
Cc1c(C(=O)O)cccc1-n1c(C)cc(/C=C(/C#N)C(=O)NCc2ccccc2)c1C | i | 3 | -10 | 0 | 13
SMILES | Vc quorum ag | 3CLpro inhibitor | PrPC surface inh | Mtb FBA inh | GDH-TPI inh
O=C(O)/C=C/C(=O)NCc1ccccc1 | 0 | -5 | 6 | -1 | -5
C=C(C)Cc1c(C)c(C#N)c2[nH]c3ccccc3n2c1=O | i | 2 | 0 | + | -1
COc1ccc(C2Nc3ccccc3NC3=C2C(=O)CC(C)(C)C3)cc1OC (stereo not drawn) | i | -3 | 0 | 2 | 8
COC(=O)N/N=C/c1cc(N=Nc2ccccc2)ccc1O | 0 | 9 | -19 | -6 | 38*
Cc1noc(C)c1COc1ccc(C(=O)OCC(=O)Nc2ccc(C(=O)N(C)C)cc2)cc1 | 1 | x | -3 | 2 | 7
CCCc1cc(=O)oc2c3c(cc(OCC(=O)N4CCC[C@H]4C(=O)O)c12)OC(C)(C)CC3 | -1 | 1 | 0 | + | 25
O=C1CCCC2=C1C(c1ccc3c(c1)OCO3)c1c([nH]n(-c3ccccc3)c1=O)N2 (stereo not drawn) | i | 0 | -13 | -4 | 37*
COc1ccccc1C(=O)Nc1c(C(=O)N2CCN(C)CC2)oc2ccccc12 | i | 1 | -11 | 7 | 12
C=CCn1c(N)c(C(=O)OC(C)(C)C)c2nc3ccccc3nc21 | i | 2 | -4 | + | 22
CC(=O)c1ccc(OCCOc2ccc(Cl)c3cccnc23)cc1 | 0 | 1 | -7 | 0 | 3
O=c1[nH]cccc1-c1nc2ccccc2n1Cc1ccccc1F | i | 2 | 3 | 122* | 5
Cc1c(CCC(=O)NC2CC2)c(=O)oc2cc(O)ccc12 | 0 | 0 | 1 | + | 15
C=CCc1cc(/C=C2/NC(=O)N(CC(=O)OC)C2=O)cc(OC)c1O | 0 | 2 | -9 | 1 | 32*
CN(C)CCCNc1oc(-c2cccc(Cl)c2)nc1C#N | -11 | 4 | -12 | 174* | 1
Cc1c(C(=O)N2CCN(C3CCS(=O)(=O)C3)CC2)oc2ccc(Cl)cc12 (stereo not drawn) | 0 | x | -2 | -2 | 0
O=C(OCc1cn([C@H]2C[C@H](c3ccc(Cl)cc3)N(C(=O)C3CCCCC3)C[C@@H]2O)nn1)c1ccccc1 | 0 | x | -10 | -1 | 11
CC(=O)C(Sc1nc(N(C)C)nc(N(C)C)n1)C(=O)Nc1ccccc1 (stereo not drawn) | i | 2 | -4 | -2 | -1
C=CS(=O)(=O)N[C@@H](CSSC[C@H](NS(=O)(=O)C=C)C(=O)OC)C(=O)OC | x | x | -3 | x | x
Cn1c(=O)c2c(c3ccccc31)OC(=O)CC2c1cccnc1 (stereo not drawn) | i | -3 | 1 | 7 | 7
CCN(C(=O)COC(=O)/C(C#N)=C/c1cc(C)n(CCOC)c1C)c1c(N)n(Cc2ccccc2)c(=O)[nH]c1=O | -2 | x | -16 | 5 | 37*
CC1S/C(=N/N=C/c2ccco2)NC1=O (stereo not drawn) | 0 | 2 | -1 | -2 | 39*
Cc1ccc(C(=O)N/C(=C\c2ccc(-c3cccc([N+](=O)[O-])c3)o2)C(=O)NCCCN(C)C)cc1 | 0 | -4 | -19 | -1 | 59*
COc1ccc(CCn2c(=N)c(C(=O)NC3CCCC3)cc3c(=O)n4cccc(C)c4nc32)cc1 | i | -5 | -13 | 3 | 15
CCN(C[C@H]1N[C@@](CC)(C(=O)OC)[C@H]2C(=O)N(C)C(=O)[C@@H]12)C(=O)Nc1ccc(C)cc1 | -1 | x | -5 | 0 | 2
OC1CCN(c2cc(-c3ccccc3)nc3cc(-c4ccc(F)cc4)nn23)CC1 | i | -1 | -2 | 22 | 2
CCc1nc2c(OCc3ccc4c(c3)OCO4)cccn2c1N(C=O)Cc1ccccc1 | 0 | x | 13 | 2 | 3
COc1ccc(NC(=O)Cc2coc3cc(C)ccc23)cn1 | -1 | 2 | 0 | -2 | -7
CN(C)c1ccc(C2N(c3ccc(F)cc3)C(=O)C3CCCN32)cc1 (stereo not drawn) | -1 | 0 | 3 | -1 | 40*
CN(C)CCC(=O)N1C/C(=C/c2ccccc2)C(=O)/C(=C\c2ccccc2)C1 | -2 | x | -9 | 1 | 35*
